From PubChem BioAssay (EPA / NIEHS)
Activity calls are given as the source filed them. The calls were made as follows: active = hit-call score of the fitted dose curve at least 0.9, where 1 is the maximum; inactive = score below 0.9.

What follows are molecules tested against Nuclear respiratory factor 1 (Homo sapiens) (UniProt Q16656) (assay: ATG_NRF1_CIS: Attagene CIS-FACTORIAL HepG2 Assay for human Nuclear Respiratory Factor 1 (NRF1) Orphan Gene (AID 2282987)). Details: HepG2 NRF1 cis-element reporter, Attagene multiplex; actives raise or lower the signal.
Description: ATG_CIS is a cell-based, multiplexed-readout assay that uses HepG2, a human liver cell line, with measurements taken at 24 hours after chemical dosing in a 24-well plate.ATG_NRF1_CIS is one of 52 assay component(s) measured or calculated from the ATG_CIS assay. It is designed to make measurements of mRNA induction, a form of inducible reporter, as detected with fluorescence intensity signals by Reverse transcription polymerase chain reaction (RT-PCR) and Capillary electrophoresis technology.Data from the assay component ATG_NRF1_CIS was analyzed into 1 assay endpoint. This assay endpoint, ATG_NRF1_CIS, was analyzed with bidirectional fitting relative to DMSO as the negative control and baseline of activity. Using a type of inducible reporter, measures of mRNA for gain or loss-of-signal activity can be used to understand the reporter gene at the transcription factor-level as they relate to the gene NRF1. Furthermore, this assay endpoint can be referred to as a primary readout, because this assay has produced multiple assay endpoints where this one serves a reporter gene function. To generalize the intended target to other relatable targets, this assay endpoint is annotated to the dna binding intended target family, where the subfamily is nuclear respiratory factors.
Human liver HepG2 cells are transiently transfected with multiple reporter transcription units (MRTUs) in 6-well plates using FuGene 6 reagent (Roche; 3 ml FuGene/1 mg DNA). The MRTU constructs are regulated by a cis-regulating element (promoter). […] A major difference between the CIS and TRANS system is that in CIS activities of endogenous TFs are measured, whereas the TRANS assay evaluates changes in activities of exogenous, chimeric NR-Gal4 proteins. […] At the end of 24 hour incubation, total RNA was isolated using TriZol reagent (Invitrogen). The isolated RNA is then reverse-transcribed using oligo(dT) primer and Mo-MLV reverse transcriptase (Invitrogen) with DNAse I (Ambion) treatment for 30 min. The one-tenth of the produced cDNA was amplified by PCR using Taq DNA polymerase (Invitrogen) and two reporter sequence-specific primers. The PCR products were fluorescently labeled by primer extension with 6-arboxyfluorescein (6-FAM) 5'-labeled reporter sequence-specific primer (2 min at 95 C, 20 s at 68 C and 10 min at 72 C) and these products were digested with 5U of HpaI (New England Biolabs) for 2h at 37 C. The fragments were purified using Qiaquick PCR columns (Qiagen), analyzed on an ABI 3130xL genetic analyzer (Applied Biosystems) with peak positions identified by using a set of X-rhodamine (ROX)-labeled MapMarker1000 molecular weight standards (BioVentures). The raw capillary electrophoresis data was processed using Attagraph software (Attagene).

Nuclear respiratory factor 1 (Homo sapiens), sequence (Q16656 whole entry, looked up): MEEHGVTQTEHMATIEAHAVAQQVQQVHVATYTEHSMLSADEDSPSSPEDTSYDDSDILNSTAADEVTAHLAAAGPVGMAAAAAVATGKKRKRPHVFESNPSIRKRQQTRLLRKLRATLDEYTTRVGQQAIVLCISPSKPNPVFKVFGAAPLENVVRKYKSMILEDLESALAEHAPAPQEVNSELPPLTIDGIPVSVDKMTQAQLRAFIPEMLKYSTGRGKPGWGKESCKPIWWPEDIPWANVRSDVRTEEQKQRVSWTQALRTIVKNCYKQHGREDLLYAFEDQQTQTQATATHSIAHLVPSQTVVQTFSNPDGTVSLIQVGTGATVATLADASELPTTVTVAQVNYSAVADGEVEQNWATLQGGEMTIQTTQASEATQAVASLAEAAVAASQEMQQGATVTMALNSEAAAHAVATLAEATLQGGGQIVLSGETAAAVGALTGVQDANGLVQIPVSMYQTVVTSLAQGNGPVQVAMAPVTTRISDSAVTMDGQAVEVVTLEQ

Structure (SMILES)	outcome	AC50
Nc1nnc(-c2ccc([N+](=O)[O-])o2)o1	inactive	
CC(O)(P(=O)(O)O)P(=O)(O)O	inactive	
CN(C)CCCN1c2ccccc2CCc2ccc(Cl)cc21	inactive	
CC1(C)S[C@@H]2[C@H](NC(=O)[C@H](N)c3ccccc3)C(=O)N2[C@H]1C(=O)O	inactive	
O=[N+]([O-])c1ccccc1C(F)(F)F	inactive	
CCC(=O)OCc1ccc(OC)cc1	inactive	
CCO[Si](OCC)(OCC)c1ccccc1	inactive	
C/C=C(\C)C(=O)OCC/C=C\CC	inactive	
CC/C=C\CC/C=C/C(OCC)OCC	inactive	
CCCCCCC1CCC(=O)O1 (stereo not given)	inactive	
CCCCCCCC#N	inactive	
CC/C=C\CCO	inactive	
O=C(O)/C=C/C(=O)O	inactive	
CCO[Si](CCCN)(OCC)OCC	inactive	
CCCCCCCCCC/C=C/C1CC(=O)OC1=O (stereo not given)	inactive	
C=C1CC[C@H]2C[C@@H]1C2(C)C	inactive	
F[B-](F)(F)F	inactive	
Cc1ccccc1S(N)(=O)=O	inactive	
O=C(CC(C(=O)OC1CCCCC1)S(=O)(=O)O)OC1CCCCC1 (stereo not given)	inactive	
Cc1cccnc1	inactive	

Structure (SMILES)	outcome	AC50
C=CN1CCCCCC1=O	inactive	
CCCCn1cc[n+](C)c1	inactive	
CCC(C)=NO	inactive	
Sc1nc2ccccc2s1	inactive	
Oc1ccc(Cl)cc1C1CCCC1		44.1 µM (active)
C[Si](C)(C)O[Si](C)(C)O[Si](C)(C)C	inactive	
Cc1ccnc(N)c1	inactive	
CCC(C)NC(N)=O (stereo not given)	inactive	
CN(C)c1ccc(C(c2ccccc2)c2ccc(N(C)C)cc2)cc1	inactive	
O=C(O)Cc1c[nH]c2ccccc12	inactive	
c1ccc2c(c1)Oc1ccccc1S2	inactive	
CC(C)CC(=O)CC(C)CC(C)C (stereo not given)	inactive	
NC(=O)c1ccc(N)cc1	inactive	
CCCCCCC(O)CCCCCCCCCCC(=O)OC (stereo not given)	inactive	
CCCN[C@H]1CCc2nc(N)sc2C1	inactive	
Cc1cc2nc3c(=O)[nH]c(=O)nc-3n(C[C@H](O)[C@H](O)[C@H](O)CO)c2cc1C	inactive	
Brc1ccc(Oc2ccc(Br)cc2)cc1	inactive	
Cc1cc(O)cc(C)c1Cl	inactive	
CC=CC(=O)O	inactive	
CCCCC(CC)COC(=O)CS (stereo not given)	inactive	
